Experimental data from PubChem BioAssay AID1159580 (chemical genetic matrix, 2015).
Screen size: about 5,500 compounds; about 2,000 (36%) were called active. Another 18% or so got no clear call; they are omitted. Rule as the data show it: active = normalized growth mostly below about 0.91 (no sharp cut-off); inconclusive = no clear call, values can overlap the other calls; inactive = mostly above about 0.92. The list shows a part of the results.

Assay: chemical genetic growth profiling, strain panel (AID 1159580);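 also: tested at 20 µM; growth read once vehicle control cultures reached saturation at 30 °C; 1 = growth at the plate median or of vehicle wells; lower values mean less growth of the strain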
Conditions: growth OD
[1] = S. cerevisiae deletion strains, locus YAL013W, strain DEP1, active compounds read low
[2] = S. cerevisiae deletion strains, locus YBR229C, strain ROT2, active compounds read low
[3] = S. cerevisiae deletion strains, locus YCL061C, strain MRC1, active compounds read low
[4] = S. cerevisiae deletion strains, locus YDL101C, strain DUN1, active compounds read low
[5] = S. cerevisiae deletion strains, locus YDL134C, strain PPH21, active compounds read low
[6] = S. cerevisiae deletion strains, locus YDR150W, strain NUM1, active compounds read low
[7] = S. cerevisiae deletion strains, locus YEL061C, strain CIN8, active compounds read low
[8] = S. cerevisiae deletion strains, locus YGR078C, strain PAC10, active compounds read low
[9] = S. cerevisiae deletion strains, locus YHR030C, strain SLT2, active compounds read low
[10] = S. cerevisiae deletion strains, locus YHR087W, strain rtc3, active compounds read low
[11] = S. cerevisiae deletion strains, locus YJR043C, strain POL32, active compounds read low
[12] = S. cerevisiae deletion strains, locus YJR075W, strain HOC1, active compounds read low
[13] = S. cerevisiae deletion strains, locus YLR039C, strain RIC1, active compounds read low
[14] = S. cerevisiae deletion strains, locus YLR058C, strain SHM2 (second series), active compounds read low
[15] = S. cerevisiae deletion strains, locus YLR085C, strain ARP6, active compounds read low
[16] = S. cerevisiae deletion strains, locus YLR262C, strain YPT6, active compounds read low
[17] = S. cerevisiae deletion strains, locus YML094W, strain GIM5, active compounds read low
[18] = S. cerevisiae deletion strains, locus YMR219W, strain ESC1, active compounds read low
[19] = S. cerevisiae deletion strains, locus YMR263W, strain SAP30, active compounds read low
[20] = S. cerevisiae deletion strains, locus YNL153C, strain GIM3, active compounds read low
[21] = S. cerevisiae deletion strains, locus YNL298W, strain CLA4 (second series), active compounds read low
[22] = S. cerevisiae deletion strains, locus YNL322C, strain KRE1, active compounds read low
[23] = S. cerevisiae deletion strains, locus YNR030W, strain Alg12, active compounds read low
[24] = S. cerevisiae deletion strains, locus YPL055C, strain LGE1, active compounds read low
[25] = S. cerevisiae deletion strains, locus YPL241C, strain CIN2, active compounds read low
[26] = S. cerevisiae deletion strains, locus YPR135W, strain CTF4, active compounds read low
[27] = S. cerevisiae strains, strain wild type, active compounds read low
[28] = S. cerevisiae deletion strains, locus YJL187C, strain SWE1, active compounds read low
[29] = S. cerevisiae deletion strains, locus YKL190W, strain CNB1, active compounds read low
[30] = S. cerevisiae deletion strains, locus YGR229C, strain SMI1, active compounds read low
[31] = S. cerevisiae deletion strains, locus YMR307W, strain GAS1, active compounds read low
[32] = S. cerevisiae deletion strains, locus YOL006C, strain TOP1, active compounds read low

Measured: normalized growth

O=[N+]([O-])c1ccc(N2CCOCC2)cc1
inactive: [1] 0.996 | [2] 1 | [3] 1.02 | [4] 1.06 | [5] 0.969 | [6] 1.05 | [7] 0.969 | [8] 1.03 | [9] 1.05 | [10] 0.937 | [11] 1.04 | [12] 0.978 | [13] 0.991 | [14] 0.976 | [15] 0.98 | [16] 0.962 | [17] 0.939 | [18] 0.992 | [19] 1.03 | [20] 1.03 | [21] 0.988 | [22] 0.965 | [23] 0.974 | [24] 0.971 | [25] 1.01 | [26] 1.02 | [27] 0.982

Cc1cc(=O)n(-c2ccc([N+](=O)[O-])cc2)[nH]1
inactive: [4] 0.955 | [6] 0.905 | [7] 0.958 | [14] 0.965 | S. cerevisiae deletion strains, locus YNL128W, strain TEP1, active compounds read low 0.957 | [22] 0.989
active: [1] 0.509 | [2] 0.867 | [8] 0.927 | [9] 0.34 | [10] 0.8 | [28] 0.814 | [11] 0.718 | [12] 0.847 | [29] 0.726 | [13] 0.437 | [15] 0.592 | [16] 0.583 | [17] 0.84 | [18] 0.9 | [19] 0.85 | [20] 0.884 | [21] 0.821 | [23] 0.811 | [24] 0.69 | [25] 0.811 | [26] 0.504 | [27] 0.866

O=C1c2ccccc2C(=O)N1CN(CCSc1ccccc1)CN1C(=O)c2ccccc2C1=O
inactive: [1] 1.01 | [2] 0.987 | [4] 0.992 | [6] 0.993 | [7] 0.987 | [8] 0.993 | [30] 1 | [9] 1.01 | [10] 0.986 | [28] 1.03 | [11] 1.01 | [12] 0.981 | [29] 1 | [13] 0.986 | [14] 1 | [15] 0.957 | [16] 1.07 | [17] 0.973 | [18] 0.992 | [19] 1.01 | [20] 1.01 | [21] 0.978 | [22] 0.994 | [23] 1 | [24] 0.995 | [25] 0.964 | [26] 1.05

O=C1C(SCCO)=C(SCCO)C(=O)c2ccccc21
active: [31] 0.751 | S. cerevisiae deletion strains, locus YOR083W, strain WHI5 (second series), active compounds read low 0.858
inactive: S. cerevisiae deletion strains, locus YAL040C, strain CLN3, active compounds read low 1.06 | S. cerevisiae deletion strains, locus YCL061C, strain MRC1 (second series), active compounds read low 0.982 | [6] 0.981 | S. cerevisiae deletion strains, locus YDR363W, strain ESC2, active compounds read low 0.966 | S. cerevisiae deletion strains, locus YER002W, strain NOP16, active compounds read low 1.04 | [8] 0.982 | S. cerevisiae deletion strains, locus YNL175C, strain NOP13, active compounds read low 0.988 | S. cerevisiae deletion strains, locus YNL197C, strain WHI3, active compounds read low 0.99 | S. cerevisiae deletion strains, locus YNL224C, strain SQS1, active compounds read low 0.985 | [25] 0.996

OCc1ccccc1-c1ccccc1
inactive: [1] 0.995 | [2] 0.984 | [3] 0.957 | [4] 0.941 | [5] 0.985 | [6] 0.924 | [7] 0.987 | [8] 0.985 | [30] 0.993 | [9] 0.984 | [10] 1.01 | [28] 1 | [11] 0.971 | [12] 1.02 | [29] 1.01 | [13] 0.952 | [14] 1.02 | [15] 1.03 | [16] 0.99 | [17] 0.959 | [18] 0.99 | [19] 0.987 | [20] 0.95 | [21] 1 | [22] 1.02 | [23] 0.994 | [32] 0.997 | [24] 0.85 | [25] 0.988 | [26] 0.976 | [27] 1.01

O=C(O)CSC1CCS(=O)(=O)C1 (stereo not drawn)
inactive: [1] 1.02 | [2] 0.998 | [3] 1.02 | [4] 1.02 | [5] 1.02 | [6] 0.956 | [7] 1.04 | [8] 1.01 | [9] 1.05 | [10] 1.01 | [11] 1 | [12] 1.06 | [29] 1.01 | [13] 1.06 | [14] 1.01 | [15] 1 | [16] 1.06 | [17] 1.03 | [18] 1 | [19] 1 | [20] 0.997 | [21] 1.01 | [22] 1.03 | [23] 1 | [24] 0.906 | [25] 1.01 | [26] 1.02 | [27] 1.01

NC(=S)CSc1ccccc1
active: [7] 0.87 | [9] 0.62 | [29] 0.864 | [15] 0.591 | [21] 0.711 | [23] 0.681 | [32] 0.31 | [25] 0.832 | [27] 0.888
inactive: [1] 0.937 | [2] 0.969 | [4] 1.01 | [6] 0.921 | [8] 0.99 | [30] 0.991 | [10] 1.03 | [28] 0.969 | [11] 0.924 | [12] 1.04 | [13] 0.883 | [14] 1 | [16] 0.919 | [17] 0.892 | [18] 0.999 | [20] 0.981 | [22] 1.04 | [24] 0.855 | [26] 0.679

Cn1c(CSc2ccccc2)n[nH]c1=S
inactive: [1] 0.997 | [2] 0.99 | [4] 0.994 | [5] 1.01 | [6] 0.949 | [7] 1.02 | [8] 0.977 | [9] 1.01 | [10] 0.982 | [11] 0.978 | [12] 0.987 | [13] 1.05 | [14] 0.998 | [15] 1.09 | [16] 1.04 | [17] 1.01 | [18] 0.992 | [19] 0.963 | [31] 1.2 | [20] 0.981 | [21] 1.03 | [22] 1.01 | [23] 1.02 | [24] 0.965 | [25] 1.02 | [26] 1.04 | [27] 1.01
